Data from PubChem BioAssay (NCATS).
Inconclusive results are not listed. Calls of active or inactive are those of the source. Unless noted, how the calls were made is not given here. Residues, ends and D or L forms follow the SMILES beside them. *: point of attachment. Cbz = O=C(OCc1ccccc1)*

How the values were obtained:
[1] = qHTS profiling of the MIPE4 collection as inhibitors of Plasmodium falciparum (3D7) proliferation (AID 743344);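 further: scaled between DMSO vehicle wells and 0.29 µM artemisinin as full inhibition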; details: P. falciparum 3D7 in erythrocytes, SYBR Green DNA fluorescence, 72 h; at 28.5 µM unless noted
Procedure, shortened: (§1)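 Parasite DNA was quantified by SYBR Green I fluorescence (ex 485, em 535 nm) after overnight lysis in saponin/Triton buffer at room temperature. Cultures at 0.3% parasitemia and 2.5% hematocrit were first exposed to compound for 72 h at 37 C; signals were normalised to artemisinin (0.29 uM) and vehicle wells.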

[2] = qHTS profiling of the MIPE4 collection as inhibitors of Plasmodium falciparum (DD2) proliferation (AID 743345); details: P. falciparum Dd2 in erythrocytes, SYBR Green DNA, 72 h; at 28.5 µM unless noted
Procedure, shortened: as §1

[3] = qHTS profiling of the MIPE4 collection as inhibitors of Plasmodium falciparum (HB3) proliferation (AID 743347);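 further: plate controls were DMSO vehicle wells for no effect and artemisinin wells for full effect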; details: P. falciparum HB3 in erythrocytes, SYBR Green DNA, 72 h; at 28.5 µM unless noted
Procedure, shortened: as §1

[4] = High-throughput drug toxicity screening in the BPDCN cell line Gen2.2 (AID 1224824); details: Gen2.2 BPDCN cells; at 45.8 µM (top of the series) unless noted;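 further: cells exposed to compounds for 48 h before reading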
Procedure, shortened: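 Readout is ATP luminescence from Gen2.2 cells after two days of drug exposure in serum-containing medium at 37 °C. Values express percent activity, with vehicle defining full signal and 9.2 uM bortezomib defining zero.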

[5] = High-throughput drug toxicity screening in the BPDCN cell line Cal-1 (AID 1224825); details: Cal-1 BPDCN cell viability, qHTS; at 45.8 µM (top of the series) unless noted
Procedure, shortened: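 Percent activity derived from CellTiter-Glo luminescence, scaling DMSO to 100% and 9.2 uM final bortezomib to 0%. BPDCN Cal-1 cells (500/well, RPMI plus 10% FBS) incubated with compounds 48 hours at 37C before reading.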

[6] = qHTS assay for measurement of the activity of small molecule inhibitors on Zika virus induced Caspase-3 activity in human iPSC derived neural progenitor cells (hNPCs) (AID 1224857; active means well fitted curve in the direction sought with a large enough effect; an effect the other way counts as inactive or inconclusive; further: % of control where 0% means no effect; nearly all actives have a fitted effect of over 65% in size)
Procedure, shortened: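 Values are percent inhibition of virus-induced caspase-3/7 signal, scaled between uninfected cells and ZIKV-infected cells. Infection used 2 FFU/cell for 6 h after 1 h compound exposure.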

[7] = qHTS assay for measurement of the activity of small molecule inhibitors on Zika virus induced Caspase-3 activity in human astrocytoma cells (AID 1224859; active means well fitted curve in the direction sought with a large enough effect; an effect the other way counts as inactive or inconclusive;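 further: plate controls were ZIKV-infected untreated cells for no effect and uninfected cells for full effect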)
Procedure, shortened: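 Compound added 1 h pre-infection; ZIKV 2 FFU/cell on SNB-19 cells, 6 h, 37 C/5% CO2. Caspase-Glo 3/7 luminescence; values as % inhibition of ZIKV-induced caspase activity.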

[8] = qHTS Screen of the MIPE 4.0 Collection Against Ewings Sarcoma (RDES) (AID 1259252; active means well fitted curve in the direction sought with a large enough effect; an effect the other way counts as inactive or inconclusive; further: nearly all actives have a fitted effect of over 35% in size; further: potency means the concentration at half of the fitted maximal effect)
Procedure, shortened: (§2)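 CellTiter-Glo luminescence after 48 h compound exposure (titration) gave viability; percent activity used DMSO-treated cells as no inhibition and medium-only wells as full inhibition. Cells grown in RPMI/5% FBS, dosed 4 h post-seeding.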

[9] = qHTS Screen of the MIPE 4.0 Collection Against Ewings Sarcoma (TC71) (AID 1259253; active means well fitted curve in the direction sought with a large enough effect; an effect the other way counts as inactive or inconclusive; further: nearly all actives have a fitted effect of over 40% in size; further: potency means the concentration at half of the fitted maximal effect)
Procedure, shortened: as §2

[10] = qHTS Screen of the MIPE 4.0 Collection Against Ewings Sarcoma (EW8) (AID 1259255; active means well fitted curve in the direction sought with a large enough effect; an effect the other way counts as inactive or inconclusive; further: nearly all actives have a fitted effect of over 35% in size; further: potency means the concentration at half of the fitted maximal effect;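 on viability: 100% = DMSO-treated cells and 0% = medium-only wells without cells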)
Procedure, shortened: as §2

[11] = qHTS profiling of the MIPE4 collection as inhibitors of Plasmodium falciparum (DD2) proliferation (Rep 2) (AID 743346); details: P. falciparum Dd2 in erythrocytes, SYBR Green DNA, 72 h; at 28.5 µM unless noted
Procedure, shortened: as §1

[12] = qHTS profiling for inhibitors of Plasmodium falciparum (3D7) proliferation (AID 743322);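 further: infected erythrocytes exposed to compound for 72 h before lysis; 100% = DMSO vehicle wells and 0% = 0.29 µM artemisinin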; details: P. falciparum 3D7 proliferation; at 28.7 µM (top of the series)
Procedure, shortened: as §1

[13] = qHTS profiling for inhibitors of Plasmodium falciparum (DD2) proliferation (AID 743323); details: lower = more inhibition; at 28.7 µM (top of the series)
Procedure, shortened: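 Parasite proliferation measured via DNA-dye fluorescence, as uninfected erythrocytes lack DNA. Cultures at 0.3% parasitemia and 2.5% hematocrit incubated 72 h with compound; signal scaled between vehicle and 0.29 uM artemisinin wells.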

[14] = qHTS profiling for inhibitors of Plasmodium falciparum (HB3) proliferation (AID 743324; active means well fitted curve in the direction sought with a large enough effect; an effect the other way counts as inactive or inconclusive;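 further: 100% = DMSO vehicle wells and 0% = artemisinin-treated control wells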); details: Plasmodium falciparum HB3 blood-stage proliferation; at 28.7 µM (top of the series)
Procedure, shortened: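 SYBR Green fluorescence (485 ex/535 em) of lysed cultures, incubated overnight at room temperature in the dark, quantifies parasite DNA. Infected erythrocytes at 0.3% parasitemia and 2.5% hematocrit were exposed 72 h; values normalized to DMSO and 0.29 uM artemisinin controls.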

Structure (SMILES)	parasite growth, % of DMSO control [1] [%]	parasite growth remaining, % of DMSO control (lower = more inhibition) [2] [%]	growth, % of control [3] [%]	cell viability, % of control (lower = more cytotoxic) [4] [%]	viability (% of control) [5] [%]	Potency [6]	Potency [7]	Potency [8]	Potency [9]	Potency [10]	parasite growth, % of control (lower = inhibition) [11] [%]	remaining parasite growth % (stronger effect = lower value) [12] [%]	activity, percent of control [13] [%]	remaining proliferation (% of control), lower = more inhibition [14] [%]
CC(=O)O[C@H]1C[C@@H]2CC[C@H]3[C@H]4C[C@H]([N+]5(C)CCCCC5)[C@@H](OC(C)=O)[C@@]4(C)CC[C@@H]3[C@@]2(C)C[C@H]1N1CCCCC1	40.5	64	71.6	216	123	inactive	inactive	7.43 µM (active)	7.43 µM (active)	8.33 µM (active)	–	–	–	–
Cc1ccc(-n2[nH]c(C)c(N=Nc3cccc(-c4cccc(C(=O)O)c4)c3O)c2=O)cc1C	57	–	72.9	180	28.2	inactive	inactive	18.7 µM (active)	11.8 µM (active)	18.7 µM (active)	72.1	–	–	–
CCOC(=O)[C@H](CCc1ccccc1)N[C@@H](C)C(=O)N1[C@@H](C(=O)O)C[C@H]2CCC[C@@H]21	8.54	–	4.34	7.77	4.82	inactive	inactive	5.26 µM (active)	14.8 µM (active)	18.7 µM (active)	14.6	–	–	–
CC1(C)[C@H](O[C@H]2O[C@H](C(=O)O)[C@@H](O)[C@H](O)[C@H]2O[C@@H]2O[C@H](C(=O)O)[C@@H](O)[C@H](O)[C@H]2O)CC[C@@]2(C)[C@H]1CC[C@]1(C)[C@H]2C(=O)C=C2[C@H]3C[C@@](C)(C(=O)O)CC[C@]3(C)CC[C@]21C	99.2	–	109	153	125	inactive	inactive	inactive	inactive	inactive	85.7	–	–	–
CCN(CC)CCCCNc1ncc2c(n1)N(C)C(=O)N(c1c(Cl)c(OC)cc(OC)c1Cl)C2	–	17.7	11.3	138	50.4	inactive	inactive	20.9 µM (active)	20.9 µM (active)	18.7 µM (active)	23.7	–	–	–
O=C(NCc1ccccc1)[C@H](Cc1ccccc1)NC(=O)[C@@H]1O[C@@H]1C(=O)NCCc1ccc(O)cc1	17.3	44.7	33.6	49	54.1	inactive	inactive	1.05 µM (active)	1.05 µM (active)	–	16.7	–	–	–
Cc1ncc(-c2ccnc(Nc3ccc(S(C)(=O)=O)cc3)n2)n1C(C)C	–	19.3	7.75	6.27	4.48	inactive	inactive	4.69 µM (active)	2.64 µM (active)	4.69 µM (active)	10.8	–	–	–
Cn1cc(-c2ccc3ncc(Cc4ccc5ncccc5c4)n3n2)cn1	–	60.3	13.9	45.5	35.3	inactive	inactive	inactive	inactive	inactive	33.6	–	–	–
c1ccc2c(Oc3nc(Nc4ccc(N5CCOCC5)cc4)c4ncn(C5CCCCC5)c4n3)cccc2c1	6.5	8.01	9.45	187	100	inactive	inactive	inactive	inactive	–	33.7	-0.456	1.45	-1.02
CC(C)C[C@H](NC(=O)[C@@H](NC(=O)c1cccc(-c2ccccc2)n1)[C@@H](C)O)B(O)O	4.97	8.79	3.76	3.77	4.67	inactive	inactive	0.059 µM (active)	0.0743 µM (active)	–	7.67	–	–	–
COc1cc([C@@H]2c3cc4c(cc3[C@H](O)[C@H]3COC(=O)[C@@H]23)OCO4)cc(OC)c1OC	–	–	–	21.3	11.1	inactive	inactive	0.0743 µM (active)	0.187 µM (active)	0.105 µM (active)	29.1	–	–	–
N=c1ccn2c(n1)O[C@H]1[C@@H](O)[C@@H](CO)O[C@H]12	–	119	73.8	70.9	11.2	inactive	inactive	0.332 µM (active)	0.662 µM (active)	1.05 µM (active)	83.2	–	–	–
CC(=O)NC(CS)C(=O)O (stereo not given)	–	97.9	60.7	87	93.6	inactive	inactive	inactive	inactive	inactive	118	–	–	–
O=C(C[C@@H]1CC=CCCC(=O)O[C@H](c2ccccc2)CNC1=O)NCc1ccc(Cl)cc1	62.4	96.1	54.9	17	94.4	inactive	inactive	inactive	inactive	–	65.3	94.2	102	71.1
CC(O)(C#Cc1ccc2c(c1)N(c1nc(N)ncc1Cl)CC2)c1nccs1 (stereo not given)	11.7	33.4	5.79	279	37.2	inactive	inactive	16.6 µM (active)	20.9 µM (active)	–	22.8	–	–	–
CC(C=CC(=O)NO)=C[C@@H](C)C(=O)c1ccc(N(C)C)cc1	–	7.38	3.58	2.63	2.32	inactive	inactive	0.526 µM (active)	0.743 µM (active)	0.187 µM (active)	9.43	–	–	–
Cc1cnc(NC(=O)Nc2cc(Br)c(C)cc2OC[C@@H]2CNCCO2)cn1	5.93	7.73	2.97	20.9	7.84	inactive	inactive	2.35 µM (active)	0.59 µM (active)	–	8.58	–	–	–
CCc1c(O)cc(O)c(C(=O)c2ccc(OCCN3CCOCC3)c(OC)c2)c1CC(=O)N(CCOC)CCOC	–	12.7	7.26	4.9	16.5	inactive	inactive	0.662 µM (active)	2.35 µM (active)	1.05 µM (active)	11.6	–	–	–
CC[C@H](CC[C@@H](C)[C@H]1CC[C@H]2[C@@H]3CC=C4C[C@@H](O)CC[C@]4(C)[C@@H]3CC[C@]12C)C(C)C	–	–	100	114	107	inactive	inactive	inactive	inactive	inactive	–	–	–	–
COc1ccnc2[nH]cc(C(=O)C(=O)N3CCN(C(=O)c4ccccc4)C[C@@H]3C)c12	–	98	99.1	172	119	inactive	inactive	inactive	2.64 µM (active)	inactive	–	–	–	–
CC(C)C[C@@H](C=O)NC(=O)[C@H](CC(C)C)NC(=O)[C@H](CC(C)C)NC(=O)OCc1ccccc1 (Cbz-Leu-Leu-Leu-aldehyde)	4.63	6.51	6.33	5.4	4.19	inactive	inactive	0.469 µM (active)	0.59 µM (active)	–	8.46	–	–	–
COc1cc(N2CCC(C(N)=O)CC2)ccc1Nc1nc(N)c(Cl)c(Nc2ccccc2S(=O)(=O)C(C)C)n1	–	–	53.9	147	10.6	inactive	inactive	1.05 µM (active)	16.6 µM (active)	20.9 µM (active)	35.9	–	–	–
Cc1nc(NC(=O)N2CCC[C@@H]2C(N)=O)sc1-c1ccnc(C(C)(C)C(F)(F)F)c1	13.3	36.1	5.19	21	65.8	inactive	inactive	1.48 µM (active)	11.8 µM (active)	–	24	–	–	–
N#CC(=C(O)c1ccc(Cl)cc1Cl)c1nc2cc(Cl)ccc2c(=O)[nH]1	36.6	99.7	74	34.3	95.9	inactive	inactive	inactive	inactive	–	99	–	–	–
